These results are taken from PubChem BioAssay.

As usually defined, the inhibition is the relative decrease from the control value, in per cent.

The subject of experiment [1] is TRPC4 beta (transient receptor potential cation channel C4), mouse. Nature of the experiment: activators of mouse TRPC4 channel, confirmation, cell-based, Fluo4 calcium, HEK293 TRPC4beta/mu-opioid, duplicates, 10 µM (AID 2426;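 active means fluorescence ratio normalized to control raised more than 50% in primary screen plus both repeat runs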). The following applies: Fluo4 calcium fluorescence, at 10 µM; active compounds read high.
Experiment [2] relates to transient receptor potential cation channel C4 beta (TRPC4), mouse. Description: activators of mouse TRPC4 channel, confirmation, cell-based, second round, Fluo4, HEK293 TRPC4beta/mu-opioid, 1 µM (AID 2461;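 active means primary screen active and over 50% activation in each of two duplicate runs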). The settings on record: Fluo4 calcium fluorescence, at 1 µM; active compounds read high.
Experiment [3] deals with TRPC4 (transient receptor potential cation channel C4 beta), mouse. Nature of the experiment: positive allosteric modulators of mouse TRPC4, confirmation, cell-based, second round, Fluo-4, HEK293 TRPC4beta/mu-opioid, 1 µM (AID 2554;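 active means primary screen hit whose fluorescence ratio, in both repeats, exceeds the weak agonist control mean by 3 SD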). The settings on record: DAMGO EC20, Fluo-4 calcium flux, at 1 µM; active compounds read high.
The subject of experiment [4] is TRPC4 beta (transient receptor potential cation channel C4), mouse. Nature of the experiment: positive allosteric modulators of mouse TRPC4, confirmation, cell-based, Fluo-4, HEK293 TRPC4beta/mu-opioid (AID 2555;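 active means primary screen hit whose calcium fluorescence ratio, in both repeats, exceeds the weak agonist control mean by 3 SD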). The settings on record: DAMGO EC20, Fluo-4 calcium flux, at 10 µM; active compounds read high. In general terms: Calcium flux is commonly read through the fluorescence of an indicator in the cells.

Experiment [5] addresses Short transient receptor potential channel 4 (Mus musculus) (UniProt Q9QUQ5). Nature of the experiment: inhibitors of mouse TRPC4 channel, confirmation, cell-based, Fluo4, HEK293 TRPC4beta/mu-opioid (AID 2636;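 active means calcium signal cut by more than 3 SD below the full-agonist control yet still positive, in both repeats and the earlier primary screen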). The settings on record: DAMGO, Fluo4 calcium flux, at 10 µM; active compounds read high.
For experiment [6] the target is unchanged. Nature of the experiment: inhibitors of mouse TRPC4 channel, confirmation, cell-based, second round, Fluo4, HEK293 TRPC4beta/mu-opioid, 1 µM (AID 2637;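 active means calcium signal ratio cut to more than 3 SD under the fully stimulated control mean yet still positive, in both repeats and the primary screen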;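 on inhibition: percent of integrated ratio relative to wells lacking test compound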). The following applies: Fluo4 calcium flux, DAMGO, at 1 µM; active compounds read high.
The target is the same in experiment [7]. Description: mouse TRPC4 channel activators, dose response, cell-based, HEK293 TRPC4/mu-opioid, Fluo-4 calcium (AID 434937;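 active means primary screen activator hit with a dose response curve and TRPC4 channel activation at any tested dose; inactive means no activation, no dose response, or not a primary hit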).
Experiment [8] has the same target. Description: TRPC4 positive allosteric modulators, dose response, cell-based, HEK293 TRPC4/mu-opioid, Fluo-4 calcium, EC20 DAMGO (AID 434941;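 active means earlier screen potentiator hit that boosts the TRPC4 ion channel at some dose, with a dose response; inactive means no potentiation, no dose response, or not a prior hit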;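 further: calcium entry triggered by an EC20 dose of DAMGO at the co-expressed mu-opioid receptor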).
The target of experiment [9] is Short transient receptor potential channel 6 (Mus musculus) (UniProt Q61143). Nature of the experiment: inhibition of mouse TRPC6 channel, confirmation, selectivity assay for TRPC4 inhibitor project, cell-based, HEK293, membrane potential dye, duplicate (AID 434948;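 active means active in primary screen and both duplicates, each dropping signal beyond three positive-control SD with fluorescence still positive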). The following applies: HEK293 TRPC6, membrane potential dye fluorescence, at 10 µM, stimulated with maximal-effect acetylcholine; active compounds read high.

The target is the same in experiment [10]. Nature of the experiment: activation of mouse TRPC6 channel, confirmation, selectivity assay for TRPC4 activator project, cell-based, HEK293, membrane potential dye, duplicate (AID 434950;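 active means membrane potential signal rise above negative control mean plus 3 SD in both duplicates, also active in the earlier TRPC4 screen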). The settings on record: HEK293 TRPC6, membrane potential fluorescence, at 10 µM; active compounds read high.
For experiment [11] the target is unchanged. Description: TRPC6 potentiation by TRPC4 potentiator hits, confirmation, selectivity assay for TRPC4 potentiator project, HEK293 cells, membrane potential dye, duplicate (AID 434952;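 active means compound raising the membrane signal above positive-control mean plus 3 SD in both repeats, and a primary screen hit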). The following applies: HEK293 TRPC6, membrane potential dye fluorescence, at 10 µM, maximal acetylcholine added after compound; active compounds read high.
The target of experiment [12] is Short transient receptor potential channel 4 (Mus musculus) (UniProt Q9QUQ5). Description: calcium flux activators in TRPC4/5HT1a cells, counter-screen for TRPC4 activator project, cell-based, second counter screen, HEK293 TRPC4/5HT1a, Fluo-4 (AID 434977;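 active means calcium signal rise above buffer-control mean plus 5 SD in both duplicates, and also a hit in the primary screen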). The settings on record: Fluo-4 calcium flux, at 10 µM; active compounds read high.
A short description of experiment [13]: calcium flux inhibitors in TRPC4/5HT1a cells, confirmation, counter-screen for TRPC4 inhibitor project, cell-based, second counter screen, HEK293 TRPC4/5HT1a, Fluo-4 (AID 434978;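 active means primary screen active whose calcium signal fell more than 3 SD beyond the full-serotonin control mean in both duplicate plates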;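 on outcome: serotonin given first at submaximal then at maximal dose after compound preincubation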). The following applies: Fluo-4 calcium flux, at 10 µM, serotonin added to trigger calcium flux; active compounds read high.
For experiment [14], the system named is TRPC4 (mouse), co-expressed with 5HT1a in HEK293. Nature of the experiment: calcium flux potentiators in TRPC4/5HT1a cells, confirmation, counter-screen for TRPC4 potentiator project, cell-based, second counter screen, HEK293 TRPC4/5HT1a, Fluo-4 (AID 434979). The following applies: Fluo-4 calcium flux, at 10 µM, serotonin added at its EC20 dose; active compounds read high.

A short description of experiment [15]: calcium flux activation in mu-opioid HEK293 cells, confirmation, counter-screen for TRPC4 activator project, cell-based, HEK293 mu-opioid receptor line (AID 449723;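 active means hit in primary screen, with calcium signal over 5 SD above buffer well mean in both duplicates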;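 further: counter screen cells carry the mu-opioid receptor alone and lack TRPC4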). The settings on record: Fluo-4 calcium fluorescence, at 10 µM; active compounds read high.
A short description of experiment [16]: calcium flux enhancement in mu-opioid HEK293 cells, confirmation, counter-screen for TRPC4 allosteric potentiator project, cell-based, HEK293 mu-opioid receptor line (AID 449724;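 active means calcium signal rise more than 3 SD above the low-dose agonist control mean, in both duplicate plates and the primary screen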;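 further: HEK293 cells carrying mu-opioid receptor only with no TRPC4 channel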). The settings on record: Fluo-4 calcium flux, at 10 µM, compound added before EC20 DAMGO stimulus; active compounds read high.

For part of these data: Results with a measured potency or affinity are listed apart. Calls of active or inactive are those of the source.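 How the source made its calls, unless noted: active means signal rise over 3 SD above mean of control wells given weak agonist, in both repeats and first screen; inactive means the rest.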

Short transient receptor potential channel 4 (Mus musculus), sequence (Q9QUQ5 whole entry, looked up): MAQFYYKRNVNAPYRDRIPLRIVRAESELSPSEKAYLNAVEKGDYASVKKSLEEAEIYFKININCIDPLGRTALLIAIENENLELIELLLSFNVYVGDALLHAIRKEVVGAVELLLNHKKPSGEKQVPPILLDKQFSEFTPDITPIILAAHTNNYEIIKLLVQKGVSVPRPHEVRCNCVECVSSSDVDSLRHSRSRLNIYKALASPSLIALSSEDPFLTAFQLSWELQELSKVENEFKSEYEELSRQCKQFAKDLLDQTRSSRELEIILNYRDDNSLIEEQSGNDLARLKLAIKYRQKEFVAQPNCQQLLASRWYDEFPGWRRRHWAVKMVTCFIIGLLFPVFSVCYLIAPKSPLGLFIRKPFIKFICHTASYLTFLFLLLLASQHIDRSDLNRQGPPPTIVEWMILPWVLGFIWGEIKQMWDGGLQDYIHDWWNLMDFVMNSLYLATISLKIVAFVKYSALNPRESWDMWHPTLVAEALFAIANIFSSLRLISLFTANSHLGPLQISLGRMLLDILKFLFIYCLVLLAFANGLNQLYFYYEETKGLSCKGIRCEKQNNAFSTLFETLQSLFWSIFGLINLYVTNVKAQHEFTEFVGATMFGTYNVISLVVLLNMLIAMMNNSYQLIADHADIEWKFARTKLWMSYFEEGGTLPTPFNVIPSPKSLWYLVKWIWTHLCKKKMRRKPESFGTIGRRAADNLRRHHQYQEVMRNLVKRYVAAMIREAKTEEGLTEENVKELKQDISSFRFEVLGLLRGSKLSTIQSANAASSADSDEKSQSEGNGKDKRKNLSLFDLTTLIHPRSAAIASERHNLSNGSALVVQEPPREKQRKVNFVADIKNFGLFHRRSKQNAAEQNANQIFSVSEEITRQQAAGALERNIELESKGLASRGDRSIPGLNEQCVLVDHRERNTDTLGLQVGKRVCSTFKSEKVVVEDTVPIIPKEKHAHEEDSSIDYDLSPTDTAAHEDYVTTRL
Short transient receptor potential channel 6 (Mus musculus), sequence (Q61143 whole entry, looked up): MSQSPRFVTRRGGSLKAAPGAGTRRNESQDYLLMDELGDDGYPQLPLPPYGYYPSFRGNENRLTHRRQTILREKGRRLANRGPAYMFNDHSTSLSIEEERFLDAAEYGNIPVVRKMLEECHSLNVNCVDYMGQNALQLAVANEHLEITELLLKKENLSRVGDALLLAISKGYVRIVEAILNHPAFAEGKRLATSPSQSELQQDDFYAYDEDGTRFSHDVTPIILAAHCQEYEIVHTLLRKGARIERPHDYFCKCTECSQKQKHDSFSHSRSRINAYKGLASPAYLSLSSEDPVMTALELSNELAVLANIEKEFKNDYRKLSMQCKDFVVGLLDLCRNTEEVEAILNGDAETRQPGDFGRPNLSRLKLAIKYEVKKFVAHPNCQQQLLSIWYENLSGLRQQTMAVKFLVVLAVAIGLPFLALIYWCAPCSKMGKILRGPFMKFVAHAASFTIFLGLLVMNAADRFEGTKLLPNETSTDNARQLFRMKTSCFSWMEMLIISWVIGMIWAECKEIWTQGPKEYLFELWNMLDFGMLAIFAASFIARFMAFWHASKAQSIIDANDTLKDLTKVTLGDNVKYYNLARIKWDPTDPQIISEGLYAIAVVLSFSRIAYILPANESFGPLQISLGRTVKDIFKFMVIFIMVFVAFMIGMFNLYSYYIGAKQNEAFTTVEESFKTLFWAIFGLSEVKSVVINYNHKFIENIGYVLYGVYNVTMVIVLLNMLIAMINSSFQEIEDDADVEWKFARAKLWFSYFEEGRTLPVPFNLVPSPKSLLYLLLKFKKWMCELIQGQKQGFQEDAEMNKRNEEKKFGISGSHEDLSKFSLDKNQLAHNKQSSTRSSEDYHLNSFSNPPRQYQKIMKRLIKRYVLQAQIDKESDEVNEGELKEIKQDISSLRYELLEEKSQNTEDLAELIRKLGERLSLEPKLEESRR

For the compound `Cc1cccn2c(=O)c(/C=N/O)c(N3CCCC3)nc12`, the result in experiment [1], in experiment [2], in experiment [3], in experiment [4], in [7] and in experiment [8] was inactive. In addition, the call in experiment [9], in experiment [10], in experiment [11], in experiment [12], in [14] and in experiment [15] was inactive. Besides, the result in [16] was inactive. The inhibition was 57% (active) in [5], 72% (active) in experiment [6] and 35% (active) in experiment [13].
In the case of `CCCCC(=O)N(c1ccc(C(=O)O)cc1)c1nc(-c2ccc(Cl)cc2)c(CC)s1`, the outcome in experiment [1], in experiment [2], in [3], in [4], in [6] and in [7] was inactive. The outcome in [8], in experiment [9], in experiment [10], in experiment [11], in experiment [12] and in [14] was inactive. The outcome in [15] and in [16] was inactive. Also, the inhibition in experiment [5] was 52% (active); in experiment [13], 17.1% (active).
Consider `COc1cccc(O)c1CN1CCCC(C(=O)c2cccc(C(F)(F)F)c2)C1` (stereo not given), for which the outcome in experiment [1], in [2], in [3], in experiment [4], in [6] and in experiment [7] was inactive. For the same compound, the outcome in [8], in [9], in experiment [10], in experiment [11], in [12] and in experiment [14] was inactive. Besides, the result in [15] and in experiment [16] was inactive. For the same compound, the inhibition in experiment [5] is 70% (active); in experiment [13], 34.3% (active).
On to `COc1ccc(C2C(C(C)=O)=C(O)C(=O)N2c2ccc(Br)cc2)cc1` (stereo not given), for which the outcome in experiment [1], in experiment [2], in [3], in experiment [4], in experiment [7] and in experiment [8] was inactive. Also, the compound was called inactive in experiment [9], in experiment [10], in experiment [11], in experiment [12], in experiment [14] and in experiment [15]. The result in [16] was inactive. The results for the inhibition in experiment [5], in experiment [6] and in experiment [13] were 84% (active), 62% (active) and 23.3% (active), respectively.
Consider `Cc1c(CCOC(=O)CC23CC4CC(CC(C4)C2)C3)sc[n+]1Cc1ccccc1`, for which the result in [1], in experiment [2], in experiment [3], in [4], in experiment [6] and in experiment [7] was inactive. In addition, the result in experiment [8], in experiment [10], in experiment [11], in experiment [12], in experiment [14] and in experiment [15] was inactive. For the same compound, in experiment [16], the result was inactive. The inhibition is 96% (active) in experiment [5], 44.5% (active) in experiment [9] and 19.6% (active) in [13].
Turning to `CCc1ccccc1NC(=S)N(CCCN(C)C)Cc1cc2cc3c(cc2[nH]c1=O)OCO3`, the result in experiment [1], in experiment [2], in [3], in experiment [4], in [7] and in [8] was inactive. The compound was called inactive in experiment [9], in experiment [10], in [11], in experiment [12], in [14] and in [15]. The outcome in experiment [16] was inactive. In addition, the inhibition in experiment [5] was 94% (active); in experiment [6], 92% (active); in experiment [13], 19.9% (active).
As for `Cc1ccc(CNC(C)c2ccccc2)cc1` (stereo not given), the result in [1], in experiment [2], in experiment [3], in experiment [4], in [6] and in [7] was inactive. Further, the result in [8], in experiment [9], in [10], in experiment [11], in experiment [12] and in [14] was inactive. Further, the result in experiment [15] and in [16] was inactive. Besides, the inhibition in experiment [5] is 92% (active); in experiment [13] it was 30.6% (active).
As for `COC(=O)CSc1nnc(-c2sc3cc(OC)ccc3c2Cl)n1C`, the result in [1], in experiment [2], in [3], in [4], in experiment [7] and in experiment [8] was inactive. The result in experiment [9], in [10], in [11], in [12], in experiment [13] and in experiment [14] was inactive. The result in experiment [15] and in experiment [16] was inactive. Also, the inhibition in experiment [5] is 95% (active); in experiment [6] it was 59% (active).
Consider `Cc1ccc(C(CNS(=O)(=O)c2ccc([N+](=O)[O-])cc2)N2CCN(C)CC2)cc1` (stereo not given), for which the result in experiment [1], in [2], in experiment [3], in experiment [4], in experiment [7] and in experiment [8] was inactive. Also, the outcome in experiment [9], in experiment [10], in [11], in [12], in [13] and in experiment [14] was inactive. Moreover, the result in experiment [15] and in experiment [16] was inactive. Further, the inhibition in experiment [5] is 54% (active); in [6] it was 63% (active).
`Cc1nc2ccccc2n1CCOc1ccc(F)cc1`: the outcome in [1], in [2], in experiment [3], in experiment [4], in [7] and in experiment [8] was inactive. Further, the call in experiment [9], in [10], in [11], in experiment [12], in experiment [14] and in experiment [15] was inactive. The result in [16] was inactive. Moreover, the inhibition in experiment [5] is 95% (active); in experiment [6], 79% (active); in [13], 7.92% (active).
As to `COc1ccc(C2CC2/C(=N/O)c2ccccc2)cc1` (stereo not given), the outcome in [1], in experiment [2], in experiment [3], in experiment [4], in [6] and in [7] was inactive. For the same compound, the outcome in [8], in experiment [9], in experiment [10], in experiment [11], in experiment [12] and in experiment [14] was inactive. For the same compound, the outcome in experiment [15] and in [16] was inactive. For the same compound, the inhibition in [5] was 94% (active); in experiment [13], 7.57% (active).
`CC(C)n1c(NCc2c[nH]c3ccccc23)nc2ccccc21`: the result in [1], in experiment [2], in experiment [3], in [4], in experiment [6] and in [7] was inactive. For the same compound, the result in [8], in experiment [10], in [11], in experiment [12], in experiment [14] and in experiment [15] was inactive. The result in experiment [16] was inactive. Besides, the figures for the inhibition in experiment [5], in experiment [9] and in experiment [13] were 50% (active), 33.5% (active) and 26.4% (active), respectively.
For the compound `Cc1cccc(N2CCN(Cc3ccoc3)CC2)c1C`, the outcome in [1], in [2], in experiment [3], in experiment [4], in [6] and in experiment [7] was inactive. Further, the outcome in experiment [8], in [9], in [10], in experiment [11], in experiment [12] and in [14] was inactive. Moreover, the result in [15] and in experiment [16] was inactive. The results for the inhibition in [5] and in experiment [13] were 72% (active) and 25.2% (active), respectively.
Take `COc1ccc(C)cc1N(C(=O)c1snc(C(N)=O)c1N)C(C(=O)NC1CCCCC1)c1ccc(C)o1` (stereo not given): the result in experiment [1], in experiment [2], in experiment [3], in experiment [4], in experiment [7] and in [8] was inactive. Also, the compound was classed as inactive in experiment [9], in experiment [10], in experiment [11], in [12], in [14] and in [15]. Also, the result in experiment [16] was inactive. For the same compound, the inhibition is 92% (active) in [5], 72% (active) in [6] and 19.6% (active) in experiment [13].
With `COc1ccc(Nc2cc(C)nc3ccc(OC)cc23)cc1`, the outcome in experiment [1], in experiment [2], in experiment [3], in experiment [4], in [6] and in experiment [7] was inactive. Also, the outcome in experiment [8], in [10], in experiment [11], in experiment [12], in experiment [13] and in [14] was inactive. Moreover, the result in experiment [15] and in experiment [16] was inactive. Further, the inhibition is 91% (active) in [5] and 29.5% (active) in experiment [9].
